Only some compounds are listed: those with a hit (about 1.2% of all), similar ones and a draw of the others.
A3G deaminase – APOBEC3G (human) deaminase inhibition. Q9HC16. recombinant A3G, ssDNA deamination FAM/TAMRA fluorescence. inhibition, % at 20 µM. 330,000 compounds, 0.28% hits;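 active means inhibition of at least 40% at 20 µM, with no more than 30% in the related APOBEC3A deaminase screen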
NALP1 inh – inhibitors of NALP1 inflammasome in yeast | 280,000 compounds, 0.61% hits | S. cerevisiae NALP1/ASC/caspase-1 growth, X-gal OD620, 72 h | inhibition, % at 10 µM; in the data active means inhibition mostly above about 24%, no sharp cut-off; inactive means mostly below about 32%
A3A deaminase – blocks human APOBEC3A ssDNA deamination. P31941. recombinant A3A, FAM/TAMRA ssDNA deamination fluorescence. inhibition, % at 20 µM. 330,000 compounds, 0.41% hits;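 active means at least 40% inhibition at 20 µM here, with at most 30% in a related deaminase screen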
Target sequence (P31941 whole entry, looked up): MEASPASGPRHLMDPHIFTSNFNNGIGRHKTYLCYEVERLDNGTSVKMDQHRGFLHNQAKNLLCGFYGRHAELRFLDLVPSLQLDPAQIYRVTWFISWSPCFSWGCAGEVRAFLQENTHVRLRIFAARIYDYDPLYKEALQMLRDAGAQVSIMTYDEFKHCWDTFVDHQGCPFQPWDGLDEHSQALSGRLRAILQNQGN
PolyA inhibitor – yeast polyadenylation inhibition | activity score, % at 12 µM | 300,000 compounds, 0.02% hits | AID 1875 | S. cerevisiae SKY197-pL101 polyadenylation reporter, beta-gal luminescence; efflux-impaired pdr1/pdr3 knockout yeast; score 100 = 6 SD above DMSO;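 active means lowest replicate activity score at least 50, where 100 means six control SD above control mean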;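 further: yeast exposed to compound for 9 h at 30 °C; higher score means more reporter readthrough which indicates perturbed polyadenylation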
Each line names hits and unclear results; the compound was inactive in the other large screens.

O=C(CSc1nc2ccccc2c(=O)n1-c1ccccc1)NC(=O)CN1CCCC1=O	none
CCOc1cc(CNCc2ccncc2)cc(Br)c1OCc1ccc(F)cc1	NALP1 inh 51
CN(c1ccccc1C(=O)N1CCN(Cc2ccc3c(c2)OCO3)CC1)S(C)(=O)=O	NALP1 inh 36
CCCn1c(=O)n(CC(=O)NCC2CCCO2)c(=O)c2c3c(sc21)COC(C)(C)C3 (stereo not given)	none
Oc1c(CN2CCCCC2)cc(Br)c2cccnc12	NALP1 inh 58
Cc1cc(C)cc(NC(=O)c2cnn(-c3ccccc3)c2C2CCNCC2)c1	NALP1 inh 23
COC(=O)c1ccc(/C=N\N2CCN(c3ccccc3)CC2)cc1	none
C=CCC[C@@H](Cc1ccc(F)cc1)C(=O)O[C@H](CNC(=O)[C@@H](CC=C)CC(=O)N[C@H](CO)Cc1ccccc1)c1ccccc1	none (no result: NALP1 inh, PolyA inhibitor)
Cc1ccc(-n2c(-c3ccc(Cl)cc3)n[nH]c2=S)c(C)c1	none
CC(=O)Nc1ccc(OCc2cccc3ccccc23)cc1	NALP1 inh 29
Cc1ccc(CCNC(=O)C2CCCN(S(=O)(=O)N3CC(C)CC(C)C3)C2)cc1 (stereo not given)	none
O=C(Oc1cccc2cccnc12)c1ccc(N2C(=O)C3C4CCC(C4)C3C2=O)cc1 (stereo not given)	NALP1 inh 59
OC(COc1ccc(F)cc1Cl)CN1CCC(Cc2ccccc2)CC1 (stereo not given)	NALP1 inh 42
C#C[C@]1(O)CC[C@H]2[C@@H]3CCC4=Cc5oncc5C[C@]4(C)[C@H]3CC[C@@]21C	none (no result: NALP1 inh)
COc1ccc(N(CC(=O)NCCSC2CCCCC2)S(=O)(=O)c2ccccc2)c(OC)c1	none
Cc1ccc(C)c(NC(=O)CN2C(=O)NC(C)(c3ccc4c(c3)OCCO4)C2=O)c1 (stereo not given)	none (no result: NALP1 inh, PolyA inhibitor)
CCOCCCNCc1cn(-c2ccc(F)cc2F)nc1-c1ccccc1C	NALP1 inh 27
CCCCCCCCCCCCCCCC[n+]1cccc(C(=O)N(CC)CC)c1	NALP1 inh 71
Cc1cc(C)c(S(=O)(=O)Nc2ccccc2C(=O)OCC(=O)NCc2ccccc2)c(C)c1	none
O=C(Nc1ccc(Cl)cc1)ON=C1CCCC1	NALP1 inh 94
Cc1nc(Nc2ccc(Br)cc2Br)c([N+](=O)[O-])c(=O)[nH]1	none (no result: NALP1 inh)
CC(=O)c1nc2ccccc2n1S(=O)(=O)c1ccc(C)cc1	NALP1 inh 28
COc1cc(C2SCC(=O)N2c2c(C)n(C)n(-c3ccccc3)c2=O)ccc1O (stereo not given)	NALP1 inh 38
CCOc1ccc(C(=O)Nn2cnnc2)cc1	NALP1 inh 33
O=C(CCC1COc2ccccc2O1)NC1CCCCC1 (stereo not given)	NALP1 inh 41
CCCn1c(Nc2nc3ccccc3n2C)nc2ccccc21	NALP1 inh 30
N#CC1(C#N)C2=C(CCCC2)NC(c2ccccc2)C1(C#N)C#N (stereo not given)	PolyA inhibitor 159
CCOc1ccc(NC(=S)Nc2cccc3cnccc23)cc1	none
Cc1ccc(SCC(=O)NNC(=O)c2ccccc2)c(C)c1	none
Cn1c(=O)c(C(=O)NNC(=O)c2ccccc2Cl)c(O)c2ccccc21	PolyA inhibitor 88
COc1ccc(OCCC(=O)OCC(=O)NCc2ccco2)cc1	none
O=C(NCc1ccccn1)C1CCN(S(=O)(=O)c2ccccc2)CC1	none
Cc1cc(NC(=O)C(Cl)c2ccccc2)no1 (stereo not given)	none
CCCCOc1ccc(C(=O)O)cc1	NALP1 inh 20
COc1ccc(C(=O)Nn2c(SCC(=O)NCc3ccccc3)nc3ccccc3c2=O)cc1	NALP1 inh 38
COc1cccc(CN(Cc2ccco2)C(c2ccc(F)cc2)c2nnnn2C(C)(C)C)c1 (stereo not given)	none
Cc1ccc(NC(=O)N2CCCC2)cc1Cl	NALP1 inh 38
CCCn1c(=O)c(C(=O)Nc2ncccc2C)c(O)c2ccccc21	NALP1 inh 33
CC12CCC(=O)N1C(C(=O)N1CCN(c3ccc([N+](=O)[O-])cc3)CC1)CS2 (stereo not given)	none (no result: NALP1 inh, PolyA inhibitor)
CN(C)c1ccc(NS(=O)(=O)c2ccc(-c3csnn3)cc2)cc1	NALP1 inh 43
COC(=O)CCC(=O)NC(=S)Nc1sc(C)c(C)c1C(N)=O	none
NC(=O)COc1ccc(/C=N/NS(=O)(=O)c2ccccc2)cc1	NALP1 inh 40
Oc1c(Cl)cc(CN2CCOCC2)c2cccnc12	none (no result: NALP1 inh, PolyA inhibitor)
CCCCN1CCNC[C@@H]1c1ccccc1	none (no result: NALP1 inh, PolyA inhibitor)
Cc1ccc(N=C2NC(=O)CS2)cc1	none
COc1ccc(NS(=O)(=O)c2cn(C)c(=O)n(C)c2=O)cc1	none (no result: NALP1 inh)

Assay outcomes from PubChem BioAssay.
